From PMC5540273 (PLoS ONE, 2017)

Legend:
Conditions in all cases: concentration: 1 μM, replicates: in singlicate; n = 1
[1] = test system: T1, RSK4(Kin.Dom.1-N-terminal)
T1 construct: gene RPS6KA6

[2] = test system: T2, RSK4(Kin.Dom.2-C-terminal)
T2 construct: gene RPS6KA6

[3] = test system: S6K1
[4] = test system: SBK1
[5] = test system: SGK2
[6] = test system: SGK3
[7] = test system: SGK
[8] = test system: SIK2
[9] = test system: SIK
[10] = test system: SLK
[11] = test system: T3, SNARK
T3 construct: gene NUAK2

[12] = test system: SNRK
[13] = test system: SRC
[14] = test system: SRMS
[15] = test system: SRPK1
[16] = test system: SRPK2
[17] = test system: SRPK3
[18] = test system: STK16
[19] = test system: STK33
[20] = test system: STK35
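Note: KINOMEscan kinase panel screen.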

| Compound | %Inh [1] [%] | %Inh [2] [%] | %Inh [3] [%] | %Inh [4] [%] | %Inh [5] [%] | %Inh [6] [%] | %Inh [7] [%] | %Inh [8] [%] | %Inh [9] [%] | %Inh [10] [%] | %Inh [11] [%] | %Inh [12] [%] | %Inh [13] [%] | %Inh [14] [%] | %Inh [15] [%] | %Inh [16] [%] | %Inh [17] [%] | %Inh [18] [%] | %Inh [19] [%] | %Inh [20] [%] |
| --- | --- | --- | --- | --- | --- | --- | --- | --- | --- | --- | --- | --- | --- | --- | --- | --- | --- | --- | --- | --- |
| Cn1cc(-c2cnc(N)c3c(-c4ccc5c(c4)CCN5C(=O)Cc4ccccc4)csc23)cn1 [GSK2593074] | 0 | 18 | 16 | 0 | 6 | 0 | 21 | 9 | 42 | 69 | 12 | 0 | 81 | 55 | 3 | 0 | 0 | 24 | 0 | 4 |
| Cn1cc(-c2ccc3c(c2)CCN3C(=O)Cc2cc(F)cc(F)c2F)c2c(N)ncnc21 [GSK2634140] | 0 | 0 | 17 | 16 | 4 | 0 | 0 | 0 | 8 | 60 | 28 | 8 | 10 | 0 | 34 | 0 | 0 | 0 | 0 | 0 |
| Cl.Cl.NCC(NC(=O)c1cc(-c2cccnc2)c(-c2ccnc3[nH]ccc23)s1)c1ccccc1 (centres unmarked) [GSK1323434] | 0 | 31 | 27 | 42 | 51 | 70 | 27 | 0 | 12 | 32 | 65 | 0 | 33 | 0 | 44 | 14 | 0 | 26 | 18 | 0 |
| O=C(Nc1n[nH]c2nc(-c3cccc(O)c3)ccc12)C1CC1 [SB-711805] | 52 | 14 | 0 | 4 | 14 | 13 | 28 | 0 | 0 | 48 | 0 | 7 | 0 | 15 | 45 | 0 | 32 | 83 | 0 | 0 |
| COc1cccc(NC(=O)NCCNc2ccnc(Nc3ccc(F)cc3)n2)c1 [GSK1379879] | 0 | 0 | 0 | 40 | 12 | 2 | 3 | 4 | 0 | 7 | 0 | 0 | 0 | 0 | 0 | 0 | 3 | 0 | 0 | 1 |
| Nc1cccc(-c2ccc3c(N)n[nH]c3c2)c1 [GSK2193613] | 0 | 25 | 0 | 8 | 0 | 34 | 33 | 0 | 0 | 2 | 22 | 0 | 0 | 3 | 54 | 16 | 0 | 15 | 0 | 0 |
| CCOc1nccc(-c2c(-c3ccc(F)cc3)ncn2C2CCNCC2)n1 [SB-249175] | 41 | 83 | 16 | 46 | 34 | 12 | 29 | 4 | 2 | 71 | 82 | 21 | 0 | 34 | 8 | 19 | 1 | 0 | 4 | 0 |
| Cc1ccc(Nc2ccnc(Nc3ccc(C)c(F)c3)n2)cc1O.Cl [GW582868] | 0 | 0 | 0 | 6 | 0 | 0 | 1 | 100 | 0 | 41 | 0 | 0 | 86 | 0 | 34 | 7 | 17 | 11 | 0 | 99.5 |
| COc1cc(Nc2ccnc3cc(-c4ccncc4)ccc23)cc(OC)c1OC.Cl [GW494610] | 19 | 0 | 17 | 100 | 5 | 2 | 19 | 74 | 91.5 | 49 | 0 | 0 | 96.1 | 0 | 0 | 0 | 18 | 0 | 0 | 6 |
| CC(C)(C)c1ccc(C(=O)Nc2cn3cc(-n4ccnc4)ccc3n2)cc1 | 29 | 0 | 8 | 0 | 11 | 60 | 2 | 10 | 9 | 6 | 79 | 16 | 0 | 0 | 0 | 0 | 0 | 19 | 0 | 0 |
